52 compounds from PubChem BioAssay AID588342 (National Center for Advancing Translational Sciences (NCATS), 2011) can be followed below.

Molecules are shown by their SMILES. Out of some 360,000 compounds screened, about 25,000 (6.9%) were called active. Not shown: some 9% with an inconclusive outcome. The sample as a whole holds a higher share of actives than the screen did. A number with no mark means an inactive call. Calls follow the shape of the dose curve; as a rule, active = well fitted inhibition curve with a large enough effect; inconclusive = small, poorly fitted or top-dose-only effect; inactive = flat fitted curve, though single readings scatter.
Potency is read from the fitted curve at half-maximal effect.

Chain of Luciferin 4-monooxygenase (Photinus pyralis) (P08659 whole entry, looked up): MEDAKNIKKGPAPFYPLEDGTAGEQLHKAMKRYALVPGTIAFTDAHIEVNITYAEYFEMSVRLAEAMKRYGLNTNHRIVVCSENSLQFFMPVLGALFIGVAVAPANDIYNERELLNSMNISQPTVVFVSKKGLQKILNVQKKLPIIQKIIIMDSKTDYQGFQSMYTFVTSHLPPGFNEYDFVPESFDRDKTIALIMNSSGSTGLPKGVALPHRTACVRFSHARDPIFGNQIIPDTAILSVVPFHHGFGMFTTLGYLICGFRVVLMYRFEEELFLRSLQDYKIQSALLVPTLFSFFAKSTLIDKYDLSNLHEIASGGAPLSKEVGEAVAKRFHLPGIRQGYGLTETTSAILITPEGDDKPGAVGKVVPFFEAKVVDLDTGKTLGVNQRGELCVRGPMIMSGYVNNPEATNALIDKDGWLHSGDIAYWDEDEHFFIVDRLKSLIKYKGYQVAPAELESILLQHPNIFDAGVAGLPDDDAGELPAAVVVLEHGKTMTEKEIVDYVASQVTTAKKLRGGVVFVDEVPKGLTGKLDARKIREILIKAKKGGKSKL

The target of the experiment is Luciferin 4-monooxygenase (Photinus pyralis) (UniProt P08659). In words: qHTS profiling assay for firefly luciferase inhibitor/activator using purifed enzyme and Km concentrations of substrates (counterscreen for miR-21 project). Also: nearly all actives have a fitted effect of over 55% in size.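 As to activity change, negative = inhibition: plate controls were vehicle for no effect and reference inhibitor for full effect.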 Conditions: purified FLuc, luminescence inhibition; series mostly up to 57.5 µM; activity change, negative = inhibition: at the top concentration. The gist of the method:
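Biochemical qHTS of compounds, final roughly 60 µM downward over six points, against 10 nM purified firefly luciferase using Km concentrations of substrates (10 uM D-luciferin, 10 uM ATP) in Tris acetate pH 7.5 buffer; luminescence output.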
On the technique in general: In qHTS, concentration-response curves come from the screen itself.
As for `Cc1cc(C)cc(N(CC(=O)NC2CCCC2)C(=O)CCC(=O)Nc2cc(C)on2)c1`, the “activity change, negative = inhibition” value was -0.831%.
The same measure, in the same setting: as for `CCCC(NS(=O)(=O)c1ccc(OC)cc1)C(=O)O` (configuration not stated), the figure is -1.49%; as for `O=Cc1ccc(Oc2cccc(C(F)(F)F)c2)nc1`, -3.32%.
Same read-out and setting: as for `CC(=O)Nc1ccc(SC[C@H](Cc2ccccc2)N2CC[C@@H](C)CCC2=O)cc1`, the figure is 4.86%; as for `COc1cccc2c1cc1c(=O)n(CC(=O)N3CCN(c4cccc(Cl)c4)CC3)nc(C)n12`, 2.9%.
Same read-out and setting: as for `COc1ccccc1CN1CCC(CNC(=O)c2cnn(-c3cccc(Cl)c3)c2C2CCN(C(=O)OC(C)(C)C)CC2)CC1`, the figure is -2.61%.
With `c1ccc(-c2cn3c(n2)CCc2ccc4cccnc4c2-3)cc1`, the Potency is 10.7 µM (active).
As to `O=C1Cc2cc(S(=O)(=O)Nc3ccc(OC(F)(F)F)cc3)cc3c2N1CCC3`, the “activity change, negative = inhibition” value is 3.14%.
For the compound `Nc1c(C(=O)O)cnn1-c1ccccc1`, the “activity change, negative = inhibition” value is -3.2%.
The same measure, in the same setting: as for `O=C(O)c1ccccc1-c1ccccc1C(=O)Nc1cccc2ccccc12`, the figure is -0.517%.
With `Cc1nc2ccccc2nc1N/N=C/c1ccc(O)cc1O`, the Potency was 12 µM (active).
`COc1cccc(NC(=O)CS(=O)(=O)c2cn(CC(=O)N3CCOCC3)c3ccccc23)c1`: the “activity change, negative = inhibition” value was -3.28%.
On the same count and under the same terms, as for `COc1ccc(Nc2cc(=O)oc3ccccc23)cc1`, the figure is 1.53%; as for `CCOC(=O)CSc1nnc(CNc2nc(-c3ccccc3)cs2)n1C`, 3.55%.
In the case of `CC(=O)n1c(C=Nc2ccccc2)c(O)c2ccccc21`, the Potency is 16.9 µM (active).
With `N=c1c2c(-c3ccccc3)c(-c3ccccc3)n(Cc3ccccc3)c2ncn1CCCO`, the “activity change, negative = inhibition” value is 0.125%.
On the same count and under the same terms, in the case of `CCCCCCNC(=O)CSc1nccn1Cc1ccccc1` it was -0.453%.
Still for that read-out and setting: as for `Cc1nc2sc(C)c(C)n2c(=O)c1S(=O)(=O)NCCc1ccc(Cl)cc1`, the figure is -6.21%; as for `COc1ccccc1CNC(=O)COc1ccc(C)nc1[N+](=O)[O-]`, 2.76%.
On the same count and under the same terms, in the case of `COc1cc(C(=O)OC2CCOC2=O)c([N+](=O)[O-])cc1OC` (configuration not stated) it was 0.894%.
As for `CCn1c(SCC(=O)Nc2ccc(S(=O)(=O)Nc3onc(C)c3C)cc2)nnc1-c1ccccc1`, the “activity change, negative = inhibition” value is 2.13%.
Still for that read-out and setting: as for `O=C(COc1ccc(/C=N/NC(=O)c2ccc(O)cc2)cc1)Nc1ccc([N+](=O)[O-])cc1`, the figure is -11.2%; as for `O=C(NCc1ccco1)C1(c2ccc(Cl)cc2)CCCC1`, 5.76%.
On the same count and under the same terms, as for `O=C(NC(=S)Nc1ccc(NC(=O)c2cccs2)cc1)c1ccc([N+](=O)[O-])cc1`, the figure is 0.372%; as for `CCOC(=O)C1=C(c2ccccc2)NC(=S)NC1c1ccc(Cl)cc1` (configuration not stated), 1.44%; as for `CC(C)CCNC(=O)Cn1c(=O)oc2cc(S(=O)(=O)N3CC(C)CC(C)C3)ccc21` (configuration not stated), 1.69%.
On the same count and under the same terms, in the case of `O=C(c1cccc(Br)c1)N1CCN(C2=NS(=O)(=O)c3ccccc32)CC1` it was 0.454%.
As to `Cn1c(=O)n(C)c2cc(/C=N/NC(=O)c3cccc(Br)c3)ccc21`, the “activity change, negative = inhibition” value was -1.27%.
`COc1ccccc1N1CCN(/N=C/c2ccc(O)cc2O)CC1`: the Potency was 7.57 µM (active).
As to `CC(C)Oc1ccc(S(=O)(=O)N2CCOCC2)cc1NC(=O)C1CCCC1`, the “activity change, negative = inhibition” value was 0.0682%.
The same measure, in the same setting: in the case of `COc1ccc(C)cc1NC(=O)c1ccc(-c2ccc(C(C)=O)cc2)o1` it was -11.1%; in that of `Cc1cc(C(F)(F)F)nc(SCC(=O)Nc2nccs2)n1`, 6.31%.
As to `CC(C)[C@H](NC(=O)N1CCn2c1nc1ccccc12)C(=O)NCCc1ccccc1`, the “activity change, negative = inhibition” value is 0.834%.
As for `COc1ccc(NC(=O)CSc2nc(NS(=O)(=O)c3ccc(C)cc3)cc(=O)[nH]2)cc1`, the “activity change, negative = inhibition” value is -1.83%.
The same measure, in the same setting: in the case of `COC(=O)C1[C@H]2SC(C)(C)C(C(=O)OC)N2C(=O)N1Cc1nc2ccccc2s1` (some centres not stated) it was -2.91%; in that of `COC(=O)c1cc(S(=O)(=O)N2CCN(c3cc(Cl)ccc3C)CC2)c[nH]1`, -8.69%.
The same measure, in the same setting: as for `Cc1nc(NC(=O)c2cccc(Cl)c2)sc1-c1csc(Nc2cccc(Cl)c2)n1`, the figure is -19.1%.
Take `Cc1c(C(=O)OCC(=O)N2CCCC2=O)oc2ccccc12`: the Potency is 16.9 µM (active).
Regarding `CCOC(=O)C1CCN(c2ccc(C(=O)O)cc2[N+](=O)[O-])CC1`, the “activity change, negative = inhibition” value is 4.31%.
Same read-out and setting: in the case of `CC(C)(C)OC(=O)N1CCC(c2c(C(=O)NCCc3ccsc3)cnn2-c2ccc(F)cc2F)CC1` it was -7.33%; in that of `O=C(NCC(c1ccco1)S(=O)(=O)c1cccs1)c1ccc(F)cc1` (configuration not stated), -1.13%.
As to `CCCn1c(C)cc(/C=C(\C#N)C(=O)OCC(=O)N(C)c2c(N)n(Cc3ccccc3)c(=O)[nH]c2=O)c1C`, the Potency is 10.7 µM (active).
For `O=c1oc2ccccc2cc1-c1csc(Nc2ccc(O)cc2)n1`, the Potency was 5.36 µM (active).
On the same count and under the same terms, in the case of `CC(C)Cc1cc(C(=O)NCCc2ccccc2)no1` it was 10.7 µM (active).
Consider `O=C(Nc1ccccc1)Nc1nc2ccccc2s1`, for which the Potency was 0.849 µM (active).
As to `CC1CCCC(C)N1C(=O)COC(=O)COc1ccccc1C#N` (configuration not stated), the “activity change, negative = inhibition” value is 2.51%.
Same read-out and setting: as for `O=C(C1Cc2ccccc2CN1C(=O)c1ccco1)N1CCN(c2ccccc2)CC1` (configuration not stated), the figure is 7.36%.
Turning to `Cc1ccc(C(=O)/C=C/Nc2ccc(S(=O)(=O)Nc3onc(C)c3C)cc2)cc1`, the Potency was 15.1 µM (active).
`COc1ccccc1NC(=O)CSc1oc(-c2ccco2)nc1S(=O)(=O)c1ccc(Br)cc1`: the “activity change, negative = inhibition” value is -4.64%.
On the same count and under the same terms, as for `COc1cc(OC)cc(-c2c(-c3ccc(F)cc3)c3cc(-c4ccc5cc[nH]c5c4)ccc3n2C)c1`, the figure is 5.36%.
Take `CCOC(=O)c1sc(NC(=O)CSc2ncccn2)c(C#N)c1C`: the “activity change, negative = inhibition” value is 2.76%.
Consider `O=C(c1ccccc1)N1CCN(c2ccc([N+](=O)[O-])c(NCc3ccco3)c2)CC1`, for which the “activity change, negative = inhibition” value is 0.947%.
